Measured values as given in PubChem BioAssay AID1159580 (chemical genetic matrix, 2015).
Screen size: about 5,500 compounds; about 2,000 (36%) were called active. Another 18% or so got no clear call; they are omitted. Cut-off read from the data, not from the text of the source: active = normalized growth mostly below about 0.91 (no sharp cut-off); inconclusive = no clear call, values can overlap the other calls; inactive = mostly above about 0.92. Some of the results follow.

Assay: chemical genetic growth profiling, strain panel (AID 1159580);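 note: tested at 20 µM; growth read once vehicle control cultures reached saturation at 30 °C; 1 = growth at the plate median or of vehicle wells; lower values mean less growth of the strain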
Details: growth OD
[1] = S. cerevisiae deletion strains, locus YAL013W, strain DEP1, stronger effect = lower value
[2] = S. cerevisiae deletion strains, locus YDR150W, strain NUM1, stronger effect = lower value
[3] = S. cerevisiae deletion strains, locus YJR075W, strain HOC1, stronger effect = lower value
[4] = S. cerevisiae deletion strains, locus YMR263W, strain SAP30, stronger effect = lower value
[5] = S. cerevisiae deletion strains, locus YNL153C, strain GIM3, stronger effect = lower value
[6] = S. cerevisiae deletion strains, locus YPL241C, strain CIN2, stronger effect = lower value

Measured: normalized growth

CC1Cc2cc3c(cc2C(c2ccc(N)cc2)=NN1)OCO3 (centres undefined)
inactive: [1] 0.958 | S. cerevisiae deletion strains, locus YAL040C, strain CLN3, stronger effect = lower value 0.946 | S. cerevisiae deletion strains, locus YCL061C, strain MRC1 (second series), stronger effect = lower value 0.991 | [2] 0.995 | S. cerevisiae deletion strains, locus YDR363W, strain ESC2, stronger effect = lower value 0.989 | S. cerevisiae deletion strains, locus YER002W, strain NOP16, stronger effect = lower value 0.991 | [3] 0.97 | [4] 0.982 | [5] 0.979 | S. cerevisiae deletion strains, locus YNL175C, strain NOP13, stronger effect = lower value 0.996 | S. cerevisiae deletion strains, locus YNL197C, strain WHI3, stronger effect = lower value 0.999 | S. cerevisiae deletion strains, locus YNL224C, strain SQS1, stronger effect = lower value 0.996 | [6] 0.986

CCCSP(=O)(OCC)SCCC
inactive: [1] 1.01 | S. cerevisiae deletion strains, locus YBR021W, strain FUR4, stronger effect = lower value 1 | S. cerevisiae deletion strains, locus YBR229C, strain ROT2, stronger effect = lower value 1.02 | S. cerevisiae deletion strains, locus YCL029C, strain bik1, stronger effect = lower value 0.988 | S. cerevisiae deletion strains, locus YDL035C, strain GPR1, stronger effect = lower value 1.02 | S. cerevisiae deletion strains, locus YDL074C, strain BRE1, stronger effect = lower value 1.07 | S. cerevisiae deletion strains, locus YDL101C, strain DUN1, stronger effect = lower value 1.02 | S. cerevisiae deletion strains, locus YDL134C, strain PPH21, stronger effect = lower value 1.02 | S. cerevisiae deletion strains, locus YDL185W, strain tfp1, stronger effect = lower value 0.984 | S. cerevisiae deletion strains, locus YDL192W, strain arf1, stronger effect = lower value 0.988 | S. cerevisiae deletion strains, locus YDR101C, strain arx1, stronger effect = lower value 0.99 | [2] 1.02 | S. cerevisiae deletion strains, locus YDR162C, strain NBP2, stronger effect = lower value 1.02 | S. cerevisiae deletion strains, locus YDR318W, strain mcm21, stronger effect = lower value 0.995 | S. cerevisiae deletion strains, locus YDR388W, stronger effect = lower value 0.995 | S. cerevisiae deletion strains, locus YDR502C, strain sam2, stronger effect = lower value 0.996 | S. cerevisiae deletion strains, locus YEL061C, strain CIN8, stronger effect = lower value 1.02 | S. cerevisiae deletion strains, locus YER110C, stronger effect = lower value 0.983 | S. cerevisiae deletion strains, locus YER155C, strain BEM2, stronger effect = lower value 1.03 | S. cerevisiae deletion strains, locus YER167W, strain BCK2, stronger effect = lower value 0.994 | S. cerevisiae deletion strains, locus YGL078C, strain dbp3, stronger effect = lower value 0.964 | S. cerevisiae deletion strains, locus YGL086W, strain mad1, stronger effect = lower value 0.994 | S. cerevisiae deletion strains, locus YGL248W, strain PDE1, stronger effect = lower value 1.03 | S. cerevisiae deletion strains, locus YGR078C, strain PAC10, stronger effect = lower value 1.02 | S. cerevisiae deletion strains, locus YGR135W, strain pre9, stronger effect = lower value 0.98 | S. cerevisiae deletion strains, locus YGR229C, strain SMI1, stronger effect = lower value 1.03 | S. cerevisiae deletion strains, locus YGR252W, strain gcn5, stronger effect = lower value 0.927 | S. cerevisiae deletion strains, locus YHR030C, strain SLT2, stronger effect = lower value 1.02 | S. cerevisiae deletion strains, locus YHR079C, strain IRE1 (second series), stronger effect = lower value 0.982 | S. cerevisiae deletion strains, locus YHR094C, strain hxt1, stronger effect = lower value 0.978 | S. cerevisiae deletion strains, locus YHR129C, strain ARP1, stronger effect = lower value 1.02 | S. cerevisiae deletion strains, locus YHR200W, strain rpn10, stronger effect = lower value 0.982 | S. cerevisiae deletion strains, locus YIL066C, strain RNR3, stronger effect = lower value 1.03 | S. cerevisiae deletion strains, locus YIL073C, strain SPO22, stronger effect = lower value 0.996 | S. cerevisiae deletion strains, locus YIL125W, strain kgd1, stronger effect = lower value 0.987 | S. cerevisiae deletion strains, locus YIR030C, strain dcg1, stronger effect = lower value 0.976 | S. cerevisiae deletion strains, locus YJL095W, strain BCK1, stronger effect = lower value 1.04 | S. cerevisiae deletion strains, locus YJL134W, strain LCB3, stronger effect = lower value 1.01 | S. cerevisiae deletion strains, locus YJL168C, strain set2, stronger effect = lower value 0.981 | S. cerevisiae deletion strains, locus YJL187C, strain SWE1 (second series), stronger effect = lower value 1.01 | S. cerevisiae deletion strains, locus YJR043C, strain POL32, stronger effect = lower value 1.02 | [3] 1.03 | S. cerevisiae deletion strains, locus YKL009W, strain mrt4, stronger effect = lower value 1.01 | S. cerevisiae deletion strains, locus YKL068W, stronger effect = lower value 0.996 | S. cerevisiae deletion strains, locus YKL085W, strain MDH1 (second series), stronger effect = lower value 0.99 | S. cerevisiae deletion strains, locus YKL085W, strain MDH1, stronger effect = lower value 0.99 | S. cerevisiae deletion strains, locus YKL190W, strain CNB1, stronger effect = lower value 1 | S. cerevisiae deletion strains, locus YKR001C, strain vps1, stronger effect = lower value 0.982 | S. cerevisiae deletion strains, locus YLR039C, strain RIC1, stronger effect = lower value 1.02 | S. cerevisiae deletion strains, locus YLR058C, strain SHM2, stronger effect = lower value 1.01 | S. cerevisiae deletion strains, locus YLR102C, strain apc9, stronger effect = lower value 0.977 | S. cerevisiae deletion strains, locus YLR262C, strain YPT6, stronger effect = lower value 1.02 | S. cerevisiae deletion strains, locus YLR268W, strain sec22, stronger effect = lower value 0.994 | S. cerevisiae deletion strains, locus YLR330W, strain CHS5, stronger effect = lower value 1.02 | S. cerevisiae deletion strains, locus YLR342W, strain FKS1 (second series), stronger effect = lower value 0.995 | S. cerevisiae deletion strains, locus YLR371W, strain rom2, stronger effect = lower value 0.981 | S. cerevisiae deletion strains, locus YLR418C, strain cdc73, stronger effect = lower value 0.999 | S. cerevisiae deletion strains, locus YML016C, strain PPZ1, stronger effect = lower value 1.02 | S. cerevisiae deletion strains, locus YML032C, strain rad52, stronger effect = lower value 0.983 | S. cerevisiae deletion strains, locus YML124C, strain tub3, stronger effect = lower value 0.989 | S. cerevisiae deletion strains, locus YMR078C, strain ctf18, stronger effect = lower value 0.983 | S. cerevisiae deletion strains, locus YMR223W, strain ubp8, stronger effect = lower value 0.974 | [4] 1.03 | S. cerevisiae deletion strains, locus YMR307W, strain GAS1, stronger effect = lower value 1.01 | S. cerevisiae deletion strains, locus YNL067W, strain RPL9B, stronger effect = lower value 1.02 | S. cerevisiae deletion strains, locus YNL128W, strain TEP1, stronger effect = lower value 1.03 | [5] 1.02 | S. cerevisiae deletion strains, locus YNL233W, strain BNI4, stronger effect = lower value 1.01 | S. cerevisiae deletion strains, locus YNL250W, strain rad50, stronger effect = lower value 0.984 | S. cerevisiae deletion strains, locus YNL271C, strain bni1, stronger effect = lower value 0.974 | S. cerevisiae deletion strains, locus YNL298W, strain CLA4, stronger effect = lower value 0.977 | S. cerevisiae deletion strains, locus YNL307C, strain MCK1, stronger effect = lower value 0.979 | S. cerevisiae deletion strains, locus YNL322C, strain KRE1, stronger effect = lower value 1.01 | S. cerevisiae deletion strains, locus YNR052C, strain pop2, stronger effect = lower value 0.971 | S. cerevisiae deletion strains, locus YOL006C, strain TOP1, stronger effect = lower value 1.05 | S. cerevisiae deletion strains, locus YOL012C, strain htz1 0.903 | S. cerevisiae deletion strains, locus YOL147C, strain pex11, stronger effect = lower value 0.991 | S. cerevisiae deletion strains, locus YOR061W, strain CKA2, stronger effect = lower value 1.01 | S. cerevisiae deletion strains, locus YOR069W, strain VPS5, stronger effect = lower value 1.01 | S. cerevisiae deletion strains, locus YOR136W, strain idh2, stronger effect = lower value 0.998 | S. cerevisiae deletion strains, locus YOR144C, strain elg1, stronger effect = lower value 0.999 | S. cerevisiae deletion strains, locus YOR184W, strain ser1, stronger effect = lower value 0.975 | S. cerevisiae deletion strains, locus YOR316C, strain cot1, stronger effect = lower value 0.99 | S. cerevisiae deletion strains, locus YPL055C, strain LGE1, stronger effect = lower value 1.03 | [6] 1.01 | S. cerevisiae deletion strains, locus YPR119W, strain clb2, stronger effect = lower value 0.985 | S. cerevisiae deletion strains, locus YPR141C, strain kar3, stronger effect = lower value 0.987 | S. cerevisiae deletion strains, locus YPR163C, strain tif3, stronger effect = lower value 0.986 | S. cerevisiae deletion strains, locus YPR167C, strain met16, stronger effect = lower value 0.985 | S. cerevisiae deletion strains, strain wtn01, stronger effect = lower value 0.987 | S. cerevisiae strains, strain wild type, stronger effect = lower value 1.02
